Results on eight compounds are retold here after PubChem BioAssay (NCI).

Holding throughout (assay): NCI-60 one-dose screen, 48 h (100 = growth as untreated, 0 = no growth, -100 = all killed)
Common to all, as to details: 10 µM unless noted

Test [1] deals with HCT-15 colon.
Test [2] deals with HT29 colon.
In test [3] the test system is SNB-75 CNS.
Test [4] concerns SNB-19 CNS.
Test [5] deals with U251 CNS.
Test [6] deals with PC-3 prostate.
The test system of test [7] is SK-MEL-5 melanoma.
Test [8] concerns UACC-62 melanoma.
Test [9] concerns LOX IMVI melanoma.
Test [10] concerns SK-MEL-28 melanoma.
Test [11] concerns SK-MEL-2 melanoma.
For test [12], the system named is EKVX NSCLC.
Test [13] relates to SN12C renal.
Test [14] deals with UO-31 renal.
In test [15] the test system is TK-10 renal.
Test [16] deals with ACHN renal.
Test [17] concerns A498 renal.
The test system of test [18] is CCRF-CEM leukemia.
Test [19] deals with MOLT-4 leukemia.
In test [20] the test system is SR leukemia.

The structures appear in SMILES notation. This is part of a sample that, as a whole, favours compounds with a hit. Of some 83,000 tested, about 20% had one in any assay.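 Note: values are percent growth. 100 is the growth of untreated cells, values between 100 and 0 indicate rising inhibition; between -100 and 0 indicates cell death.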 Values without a mark were called inactive. Calls of active or inactive are those of the source. How the source made its calls: active means growth percent below 10; inactive means the rest.

For `O=C1c2ccccc2C(=O)c2c1oc1c2c(=O)[nH]c2ccc(Cl)cc21`, the growth is -31.1% (active) in test [1]; 66.4% in [2]; -9.01% (active) in test [3]; 7.11% (active) in [4]; -77.5% (active) in test [5]; -33.3% (active) in test [6]. Moreover, the growth in [7] is 12.3%; in test [8] it was 75.1%; in [9], 11.1%; in test [10] it was -11.8% (active); in test [11], 31.8%; in test [12] it was 15.2%. In addition, the growth in test [13] was -26.3% (active); in test [14], -54.9% (active); in test [15], -42.1% (active); in test [16], -14.2% (active); in [17], 80.4%; in test [18], 29%. For the same compound, the results for the growth in test [19] and in test [20] were 18.4% and 33.7%, respectively.
With `Nc1cc(N)nc(SCC(=O)O)n1`, the growth in test [1] was 110%; in [2] it was 85.1%; in [3] it was 100%; in [4], 100%; in test [5], 93.4%; in test [6] it was 89.9%. Further, the growth in [7] is 99.8%; in test [8], 99.1%; in test [9] it was 97.4%; in test [10], 106%; in test [11], 99.7%; in test [12], 106%. Moreover, the growth in test [13] is 103%; in test [14], 94.4%; in test [15], 98.2%; in test [16], 109%; in test [17], 89.4%; in [18], 96.2%. In addition, the growth was 103% in test [19] and 92.3% in test [20].
Consider `C#Cc1ccccc1NC(=O)c1sc2nc3c(cc2c1N)CCCCC3`, for which the growth in test [1] was 97.6%; in [2], 81.3%; in test [3] it was 90.4%; in [4] it was 109%; in test [5] it was 99%; in test [6], 97.7%. Also, the growth in test [7] is 97.2%; in test [8], 95.2%; in test [9], 95.8%; in test [10], 111%; in [11], 101%; in [12] it was 84.8%. Besides, the growth in test [13] is 98.2%; in test [14], 85.4%; in test [15], 117%; in [16], 101%; in test [17] it was 94.1%; in test [18] it was 93.8%. The growth in [19] is 94.5%; in test [20] it was 81.2%.
For the compound `COc1cc(C(C)c2ccc3c(ccn3C)c2)cc(OC)c1OC` (stereo not given), the growth in test [1] is 15.9%; in test [2] it was 3.88% (active); in test [3] it was 47%; in test [4], 33.5%; in [5] it was 14.4%; in [6], 23.2%. The growth in test [7] is -51.8% (active); in [8] it was 32.7%; in test [9], 23.2%; in test [10] it was 67%; in test [11] it was 30.5%; in [12] it was 34.9%. Besides, the growth in test [13] is 32.6%; in [14], 35.2%; in [15], 71.3%; in test [16], 28.5%; in [17], 8.95% (active); in test [18] it was 16.3%. Besides, the results for the growth in test [19] and in test [20] were 12.6% and 13.8%, respectively.
Regarding `O=C(CCc1nnco1)c1nc2ccc([N+](=O)[O-])cc2[nH]1`, the growth in test [1] was 105%; in test [2], 103%; in test [3], 104%; in test [4], 108%; in test [5], 107%; in test [6] it was 96.1%. For the same compound, the growth is 109% in test [7]; 96.7% in test [8]; 93.2% in test [9]; 111% in test [10]; 94.7% in [11]; 94% in test [12]. The growth was 107% in test [13]; 74.9% in test [14]; 146% in [15]; 101% in test [16]; 126% in [17]; 109% in test [18]. In addition, the growth in test [19] was 97.9%; in test [20], 91.5%.
With `CCOC(=O)c1c(C)nc2c(c1N)/C(=C/c1ccc[nH]1)C(=O)N2Cc1ccc(C(F)(F)F)cc1`, the growth in test [1] was 68.8%; in test [2], 70%; in test [3], 25.3%; in test [4], 36.3%; in test [5] it was 25.2%; in test [6] it was 52.1%. Moreover, the growth in [7] was 82.2%; in test [8], 81.8%; in [9], 56.7%; in [10], 89.6%; in test [11] it was 75.5%; in [12], 53.7%. Moreover, the growth in [13] is 49.4%; in test [14], 35.4%; in [15], 49.3%; in test [16], 26.1%; in test [17], 57.5%; in test [18], 75%. Besides, the growth was 78.4% in test [19] and 62.5% in [20].
For the compound `NS(=O)(=O)c1ccc(-n2ncc(NC(=O)Nc3ccc(S(=O)(=O)Nc4nccs4)cc3)c2-c2ccccc2)cc1`, the growth was 104% in test [1]; 99.9% in test [2]; 65.7% in [3]; 103% in [4]; 102% in test [5]; 111% in [6]. In addition, the growth in test [7] is 105%; in test [8], 98.4%; in test [9] it was 101%; in test [10] it was 102%; in test [11] it was 93.2%; in [12], 100%. The growth is 98.8% in test [13]; 97.5% in [14]; 95.9% in [15]; 96.5% in [16]; 112% in test [17]; 97.7% in test [18]. For the same compound, the growth in test [19] was 100%; in [20], 103%.
As for `CCN1CCN(Cc2ccc(NC(=O)c3cccc(C#Cc4cccc5[nH]nc(N)c45)c3)cc2C(F)(F)F)CC1`, the growth was -70.7% (active) in test [1]; -83% (active) in test [2]; -60.8% (active) in [3]; -83.6% (active) in [4]; -95.6% (active) in test [5]; -80.3% (active) in [6]. The growth was -97.2% (active) in test [7]; -77.1% (active) in test [8]; -100% (active) in [9]; -82.9% (active) in [10]; -70.1% (active) in test [11]; -46.4% (active) in [12]. For the same compound, the growth is -35.4% (active) in [13]; -92.3% (active) in test [14]; -94.4% (active) in [15]; -81.1% (active) in test [16]; -63.5% (active) in test [17]; -16.2% (active) in [18]. The growth in test [19] was -31.2% (active); in test [20], -49.2% (active).
